# Laboratory results from the supplement of paper PMC7411054.
# Where a name gives a salt, the structure may show the parent alone. A number with no mark means an inactive call.
# Tested on: HepG2-TUBA1B-RELA
# Experiment: phenotypically active (imaging signature differs from DMSO and reproducible) at any of 0.3-9 uM (binary (1 = active, 0 = inactive)); higher = active
# Settings: treatment time: 24 h
# How it was run: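 Two criteria together defined phenotypic activity: deviation and reproducibility. Deviation meant ≥3 of 4 wells beyond the 95th percentile of Euclidean distances in solvent control wells, and reproducibility meant a median replicate Pearson correlation above the 95th percentile of non-replicates. Wells had been treated for 24 h at 0.3, 1, 3 or 9 µM in fifteen gene-edited A549, HepG2 and WPMY1 reporter lines before live imaging.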
row,SMILES,phenotypically active
1,CC[C@H]1CN2CC[C@H]1C[C@@H]2[C@@H](O)c1ccnc2ccc(OC)cc12 [Hydroquinidine HCl],0
2,COc1cc2c(c(OC)c1OC)-c1ccc(O)c(=O)cc1[C@@H](N)CC2 [Trimethylcolchicinic acid],1 (active)
3,C[C@@]1(CO)[C@H](O)CC[C@@]2(C)[C@H]1CC[C@H]1C[C@@H]3C[C@@]12CC[C@]3(O)CO [Aphidicolin],1 (active)
4,COC(=O)[C@@]1(O)C[C@H]2O[C@]1(C)n1c3ccccc3c3c4c(c5c6ccccc6n2c5c31)C(=O)NC4,1 (active)
5,COc1ccc(N(C(=O)Oc2c(C)cccc2C)c2ccnc(Nc3ccc(N4CCN(C)CC4)cc3)n2)c(OC)c1,1 (active)
6,COc1ccc2c(c[n+](C)c3c4cc5c(cc4ccc23)OCO5)c1OC [Chelerythrine chloride],0
7,CC[C@@H]1C=CC=CC[C@H](C)[C@@H](O)[C@](C)(O)C(=O)[C@H](C)[C@@H](O)[C@H](C)C(=O)[C@H](C)[C@@H](O)[C@H](C)C=CC(=O)O[C@H]2[C@@H](C)[C@@H](CC1)O[C@@]1(CC[C@@H](C)[C@@H](C[C@H](C)O)O1)[C@@H]2C [Oligomycin A],1 (active)
8,CC(C)[C@@]1(NC(=O)[C@@H]2C[C@@H]3c4cccc5[nH]cc(c45)C[C@H]3N(C)C2)O[C@@]2(O)[C@@H]3CCCN3C(=O)[C@H](Cc3ccccc3)N2C1=O [Dihydroergocristine mesylate],1 (active)
9,O=c1[nH]c2ccccc2n1C1CCN(CCCC(c2ccc(F)cc2)c2ccc(F)cc2)CC1 [pimozide],1 (active)
